Out of some 39,000 compounds screened, about 1,500 (3.8%) were called active. The list comes from a sample in which actives are over-represented; it also holds similar structures and randomly drawn compounds.
These compounds were tested on HSkMC (human skeletal muscle cells) (assay: cytotoxicity call (relative viability < 0.9)). Details: 10 µM.
In the case of `C[C@@H]1CN([C@H](C)CO)C(=O)Cc2cc(NC(=O)C3CCCCC3)ccc2O[C@H]1CN(C)Cc1ccc(Oc2ccccc2)cc1`, the cytotoxicity call is reported as “inactive”. With `CN(C)CCOc1ccc(C(=C(CCCl)c2ccccc2)c2ccccc2)cc1.O=C(O)CC(O)(CC(=O)O)C(=O)O` the cytotoxicity call was “active”. With `C[C@@H]1CCCCO[C@H](CN(C)CC2CCCCC2)[C@H](C)CN([C@H](C)CO)C(=O)c2cc(NC(=O)Nc3ccc(C(F)(F)F)cc3)ccc2O1` the cytotoxicity call was “active”. With `C[C@@H]1CN([C@H](C)CO)C(=O)c2cccc(NC(=O)c3ccc(-c4nccs4)cc3)c2O[C@H]1CN(C)Cc1ccc(Cl)c(Cl)c1` the cytotoxicity call was “inactive”. With `C[C@@H]1CN([C@H](C)CO)C(=O)c2ccccc2-c2ccccc2CO[C@@H]1CN(C)C(=O)Nc1cccc(Cl)c1Cl` the cytotoxicity call was “inactive”. `COc1ccc(NC(=O)Nc2ccc3c(c2)C(=O)N([C@@H](C)CO)C[C@H](C)[C@H](CN(C)Cc2ccc(C(F)(F)F)cc2)O3)cc1` was tested, and the cytotoxicity call was “inactive”. `Cc1noc(C)c1NC(=O)Nc1ccc2c(c1)C(=O)N([C@H](C)CO)C[C@H](C)[C@@H](CN(C)Cc1ccc(Oc3ccccc3)cc1)O2` was tested, and the cytotoxicity call was “inactive”. With `Cc1noc(C)c1S(=O)(=O)Nc1cccc2c1O[C@@H](CN(C)S(=O)(=O)c1ccc(Cl)cc1)[C@@H](C)CN([C@H](C)CO)C2=O` the cytotoxicity call was “inactive”. `COc1ccc(NC(=O)N(C)C[C@H]2Oc3c(NC(=O)C4CC4)cccc3C(=O)N([C@H](C)CO)C[C@H]2C)cc1` was tested, and the cytotoxicity call was “inactive”. With `C[C@H]1CN([C@@H](C)CO)C(=O)c2cc(-c3cccc(C#N)c3)cnc2O[C@@H]1CN(C)C(=O)c1cnccn1` the cytotoxicity call was “inactive”. With `COc1ccc(S(=O)(=O)Nc2ccc3c(c2)C(=O)N([C@@H](C)CO)C[C@H](C)[C@@H](CN(C)Cc2ccc(Cl)c(Cl)c2)OCCCC[C@@H](C)O3)cc1` the cytotoxicity call was “active”. With `O=C(C[C@H]1C[C@H]2c3cc(NC(=O)NC4CCCC4)ccc3O[C@H]2[C@H](CO)O1)NCCN1CCCCC1` the cytotoxicity call was “inactive”. In the case of `NC(=O)N1C(=O)[C@H]2[C@H](C1=O)[C@H]1C=C(CCCO)[C@@H]2[C@H](c2ccc(CN3CCCC3)cc2)N1Cc1sc2ccccc2c1Cl`, the cytotoxicity call is reported as “inactive”. In the case of `CN(C)[C@@H](CN)c1cccn1C`, the cytotoxicity call is reported as “inactive”. In the case of `CN1C(=O)c2cc(NC(=O)C3CCOCC3)ccc2OC[C@H]2O[C@H](CC(=O)NCc3ccc4c(c3)OCO4)CC[C@H]21`, the cytotoxicity call is reported as “inactive”. For `COc1ccc(S(=O)(=O)N(C)C[C@H]2Oc3ccc(NS(=O)(=O)c4ccc(C)cc4)cc3C(=O)N([C@H](C)CO)C[C@@H]2C)cc1`, the cytotoxicity call was “inactive”. For `C[C@@H]1CN([C@@H](C)CO)C(=O)c2cc(NC(=O)Nc3ccc4c(c3)OCO4)ccc2O[C@@H](C)CCCCO[C@@H]1CN(C)S(=O)(=O)c1cccs1`, the cytotoxicity call was “inactive”. With `Cc1noc(C)c1S(=O)(=O)Nc1cccc2c1O[C@@H](CN(C)Cc1ccc3c(c1)OCO3)[C@@H](C)CN([C@@H](C)CO)C2=O` the cytotoxicity call was “inactive”. For `C[C@H]1CN([C@@H](C)CO)C(=O)c2cc(NC(=O)Nc3ccc(C(F)(F)F)cc3)ccc2O[C@@H]1CN(C)S(=O)(=O)c1ccc(F)cc1`, the cytotoxicity call was “inactive”. With `C[C@@H]1CN([C@H](C)CO)C(=O)c2cccc(NC(=O)Nc3cccc4ccccc34)c2O[C@H]1CN(C)C(=O)Nc1ccc(C(F)(F)F)cc1` the cytotoxicity call was “inactive”. In the case of `Cc1ccc(S(=O)(=O)Nc2ccc3c(c2)C(=O)N([C@@H](C)CO)C[C@@H](C)[C@@H](CN(C)Cc2ccc(Cl)c(Cl)c2)OCCCC[C@@H](C)O3)cc1`, the cytotoxicity call is reported as “active”. In the case of `NC1CCN(C(=O)c2c[nH]c3ccccc23)CC1`, the cytotoxicity call is reported as “inactive”. In the case of `Cc1noc(C)c1NC(=O)Nc1ccc2c(c1)C(=O)N([C@H](C)CO)C[C@@H](C)[C@H](CN(C)Cc1ccc(C(=O)O)cc1)OCCCC[C@@H](C)O2`, the cytotoxicity call is reported as “inactive”. With `CC(C)(C)[S@](=O)N1Cc2cc(C(=O)NCc3ccncc3)nc(-c3cccc(-c4cccc(C#N)c4)c3)c2[C@@H]1CCO` the cytotoxicity call was “inactive”. With `C[C@@H]1CN([C@@H](C)CO)C(=O)Cc2cc(NC(=O)Nc3ccc(F)cc3)ccc2O[C@H]1CN(C)Cc1ccc(C(F)(F)F)cc1` the cytotoxicity call was “inactive”. In the case of `C[C@@H]1CCCCO[C@H](CN(C)Cc2ccc(C(=O)O)cc2)[C@H](C)CN([C@@H](C)CO)C(=O)c2cc(NC(=O)Cc3ccccc3)ccc2O1`, the cytotoxicity call is reported as “inactive”. For `C[C@@H]1CN([C@@H](C)CO)C(=O)Cc2cc(NS(C)(=O)=O)ccc2O[C@H]1CN(C)S(=O)(=O)c1ccc(F)cc1`, the cytotoxicity call was “inactive”. `CCOC(=O)N1CCN(C(=O)C2CCN(S(=O)(=O)N(CC)CC)CC2)CC1` was tested, and the cytotoxicity call was “inactive”. `COc1ccc(CN(C)C[C@H]2Oc3ccc(NS(C)(=O)=O)cc3C(=O)N([C@@H](C)CO)C[C@H]2C)cc1` was tested, and the cytotoxicity call was “inactive”. With `C[C@H]1CN([C@@H](C)CO)C(=O)Cc2cc(NC(=O)Nc3ccc(C(F)(F)F)cc3)ccc2O[C@H]1CN(C)S(C)(=O)=O` the cytotoxicity call was “inactive”. With `C[C@H](CO)N1C[C@H](C)[C@H](CN(C)S(=O)(=O)c2ccc(Cl)cc2)Oc2ccc(NC(=O)Nc3ccc(C(F)(F)F)cc3)cc2C1=O` the cytotoxicity call was “active”. In the case of `Cc1ccc2c(c1)c1nc3ccccc3nc1n2Cc1ccccc1`, the cytotoxicity call is reported as “inactive”. With `CCOC(=O)c1cc2c(c(-c3cccc(-c4cccc(OC)c4)c3)n1)[C@@H](CCO)N(S(=O)C(C)(C)C)C2` (stereo partly specified) the cytotoxicity call was “inactive”. For `C[C@@H]1CCCCO[C@@H](CN(C)CC2CCCCC2)[C@@H](C)CN([C@H](C)CO)C(=O)c2cc(NC(=O)Nc3ccc4c(c3)OCO4)ccc2O1`, the cytotoxicity call was “inactive”. With `CC(C)C(=O)NCc1nnnn1-c1ccccc1` the cytotoxicity call was “inactive”. In the case of `Cc1ccc(S(=O)(=O)N(C)C[C@H]2Oc3ccc(NC(=O)Nc4ccc(C(F)(F)F)cc4)cc3C(=O)N([C@@H](C)CO)C[C@@H]2C)cc1`, the cytotoxicity call is reported as “inactive”. With `CNC[C@H]1OCCCC[C@@H](C)Oc2ccc(NC(=O)c3ccncc3)cc2C(=O)N([C@@H](C)CO)C[C@H]1C` the cytotoxicity call was “inactive”. `CC(C)CC#Cc1ccc2c(c1)O[C@@H](CN(C)C(=O)c1cnccn1)[C@@H](C)CN([C@@H](C)CO)S2(=O)=O` was tested, and the cytotoxicity call was “inactive”. With `CC(C)CC#Cc1cnc2c(c1)C(=O)N([C@@H](C)CO)C[C@@H](C)[C@H](CN(C)S(=O)(=O)c1cn(C)cn1)O2` the cytotoxicity call was “inactive”. With `O=C1CN(S(=O)(=O)Cc2ccccc2)C[C@H]2[C@@H](c3ccc(C#Cc4ccc(F)cc4)cc3)[C@@H](CO)N12` the cytotoxicity call was “inactive”. `COc1cccc(CNC(=O)c2cc3c(c(-c4cccc(-c5cccc(C#N)c5)c4)n2)[C@H](CCO)N([S@@](=O)C(C)(C)C)C3)c1` was tested, and the cytotoxicity call was “inactive”.

— the antibiotic and cytotoxicity screens of Wong et al. (2023)
